# Assay results: PubChem BioAssay (EPA / NIEHS)
# Active and inactive are the calls of the source. Rule for the calls: active = hit-call score of the fitted dose curve at least 0.9, where 1 is the maximum; inactive = score below 0.9.
# Assay: IUF_NPC2c_oligodendrocyte_migration_120hr: Leibniz Research Institute for Environmental Medicine (IUF) 120-hour Neural Progenitor Cell Migration Assay for Oligodendrocyte Migration (NPC2c) (AID 2284297)
# Experimental: IUF_NPC2-5 is a cell-based, multiplexed assay that uses hNPC, a human primary neural progenitor cells, with measurements taken at 72 or 120 hours after chemical dosing in a 96-well plate. Human neural progenitor cells (hNPC) are generated from human fetal brain cortex at gestational week (GW) 16-19. In the neural progenitor cell migration and differentiation assay (NPC2-5), hNPCs grown as spheres are plated on an extracellular matrix and migrate and differentiate out of the sphere core. The processes radial glia migration, neuronal and oligodendrocyte migration as well as neuronal differentiation, neuronal morphology and oligodendrocyte differentiation are studied using automated phase contrast imaging and automated fluorescence imaging in combination with high content image analysis. In parallel, the cell viability is assessed using an alamar blue viability assay and the cytotoxicity using a lactate dehydrogenase dependent membrane integrity assay.IUF_NPC2b_oligodendrocyte_migration_120hr is one of 12 assay components measured from the IUF_NPC2-5 assay. Oligodendrocyte migration distance at 120 hr is the mean distance of all oligodendrocytes from the edge of the sphere core to each individual oligodendrocyte (see IUF_NPC5_oligodendrocyte_differentiation_120hr). Oligodendrocyte migration is normalized to radial glia migration distance at 120 hr.Data from the IUF_NPC2c_oligodendrocyte_migration_120hr component was analyzed at the endpoint IUF_NPC2c_oligodendrocyte_migration_120hr in the positive analysis fitting direction relative to DMSO as the negative control and baseline of activity. Using a type of migration reporter, gain or loss-of-signal activity can be used to understand developmental effects.
# Culture protocol: After the cell expansion period the cells are cultured for up to four weeks in which they are passaged every week as described in 3.6. Between one to three days after passaging spheres at a size of 0.3 mm are picked for the test method. For the assessment of neural progenitor cell migration and differentiation, the spheres are plated on poly-D-lysine/laminin coated 96-well flat bottom plates in differentiation medium (N2) to initiate migration and differentiation. Thereby one 0.3 mm big sphere is plated in the middle of a well. The differentiation medium consists of DMEM and Ham's F12 at a ratio of 3 to 1 supplemented with 1% N2 and 1% penicillin and streptomycin. Within 5 days NPCs radially migrate out of the sphere core and differentiate into radial glia cells (nestin positive), neurons (TUBB3 positive), oligodendrocytes (O4 positive) and astrocytes (GFAP positive). Cultivation during the test method is performed at 37C and 5% CO2 at a ph of 7.2-7.6.Exposure: 0.3 mm big hNPC are plated in the already prepared test conditions. Exposure starts at day 0 of differentiation and is continued over five days of differentiation until the experiment is terminated. Cells are fed with fresh medium at day 3 of differentiation. Therefore, half of the test condition solution (e.g. solvent control or compound dilution) is replaced by freshly prepared test condition solution.Test Method: Migration distance and cytotoxicity is determined after 72 hours based on brightfield images of each well. The assay is terminated by the assessment of cell viability and cytotoxicity as well as cell fixation after 120 h. Immunocytochemistry is performed for Hoechst positive nuclei, TUBB3 positive neurons and O4 positive oligodendrocytes. On the ICC images, migration after 120 hours, neuronal and oligodendrocyte number, neuronal morphology and neuron/oligodendrocyte specific migration is assessed. immunocytochemical staining (ICC) generates an image for each sphere. The plates are scanned using an automated high content imaging device and all nuclei and their positions are determined automatically based on their intensity and size. Images are imported to the Omnisphero software to run the image analysis that measures the following endpoints. […]
Compound,outcome,AC50
CNC(=O)CSP(=S)(OC)OC,inactive,
CC(C)N(C(=O)COc1nnc(C(F)(F)F)s1)c1ccc(F)cc1,inactive,
O=[N+]([O-])/N=C1\NCCN1Cc1ccc(Cl)nc1,inactive,
COP(=O)(OC)OC=C(Cl)Cl,,38.2 µM (active)
O=S1OCC2C(CO1)C1(Cl)C(Cl)=C(Cl)C2(Cl)C1(Cl)Cl (stereo not drawn),inactive,
COP(=S)(OC)Oc1ccc([N+](=O)[O-])cc1,inactive,
CC[C@H](C)[C@H]1O[C@]2(C=C[C@@H]1C)C[C@@H]1C[C@@H](C/C=C(\C)[C@@H](O[C@H]3C[C@H](OC)[C@@H](O[C@H]4C[C@H](OC)[C@@H](O)[C@H](C)O4)[C@H](C)O3)[C@@H](C)/C=C/C=C3\CO[C@@H]4[C@H](O)C(C)=C[C@@H](C(=O)O1)[C@]34O)O2 (tested in a mixture with another compound),inactive,
O=C(O)C(F)(F)C(F)(F)C(F)(F)C(F)(F)C(F)(F)C(F)(F)C(F)(F)F,inactive,
CCC(C)(C)C(=O)OC1=C(c2ccc(Cl)cc2Cl)C(=O)OC12CCCCC2,inactive,
O=C(O)COc1ccc(Cl)cc1Cl,inactive,
CC1(C)C(C=C(Cl)Cl)C1C(=O)OC(C#N)c1ccc(F)c(Oc2ccccc2)c1 (stereo not drawn),inactive,
O=S(=O)(O)C(F)(F)C(F)(F)C(F)(F)C(F)(F)C(F)(F)C(F)(F)C(F)(F)C(F)(F)F,inactive,
CC1(c2ccc(Oc3ccccc3)cc2)OC(=O)N(Nc2ccccc2)C1=O (stereo not drawn),inactive,
